The campaign covered roughly 84,000 compounds. About 110 (0.13%) were called active. The full list was thinned out, with actives kept by preference. Unmarked numbers belong to inactive results. Cut-off read from the data, not from the text of the source: active = inhibition above about 30% (passing the limit was not always enough); inactive = the rest.

For this test, the system named is MgrA (MarR family transcriptional regulator), Staphylococcus aureus Newman. The experiment in a line: S. aureus MgrA activity modulators, primary screen, biochemical, S. aureus Newman, fluorescence polarization (AID 602314).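 Note: 0% = protein plus DNA without compound and 100% = DNA alone without protein; higher means less MgrA bound to DNA so lower polarization.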 As to conditions: MgrA-DNA binding, active compounds read high, concentration not given here. (In general: Polarisation of emitted light reports the rotation of a fluorescent probe.)
With `CCN1C(=O)/C(=C/C=C/c2ccco2)C(=O)NC1=S`, the inhibition is 66.7% (active).
The same measure for `O=C1CSC(c2ccccc2)c2c(-c3ccccc3)nn(-c3ccccc3)c2N1` (stereo not given): -0.55%; for `CCn1cc(C=C(C#N)C#N)c2ccccc21`: -2.65%; for `CCN(CC)P1(=S)OC(C)(C)CC1(C)O` (stereo not given): 0.3%.
Turning to `Cn1c([O-])c([N+](C)(C)C)c(=O)n(C)c1=O`, the inhibition was 0.5%.
In the case of `NC1=C(C(=O)OCc2ccccc2)C2(C(=O)Nc3ccc(Br)cc32)c2c(c3ccccc3oc2=O)O1` (stereo not given), the inhibition is -0.3%.
For `COc1cccc(N2C(=O)/C(=C/c3ccsc3)C(=O)NC2=S)c1`, the inhibition was 18.1%.
Turning to `CN1CCc2c(c(S)[nH]c(=S)c2C#N)C1`, the inhibition is 77.6% (active).
The value for `O=C1NC(=O)C(C2(C3C(=O)NC(=O)NC3=O)C(=O)Nc3ccccc32)C(=O)N1` was 1.5%; that for `O=C1CC(c2cccc(Br)c2)c2c(c3ccccc3oc2=O)O1` (stereo not given) was 13.6%.

As a reminder, the inhibition is the drop in the measured response relative to a control, in per cent.

For the origin of these results see PubChem BioAssay AID602314 (ICCB-Longwood Screening Facility, Harvard Medical School, 2012).
